697 NFkB inh = lowers PMA/ionomycin-induced NF-kB signal in 697 B cells | 697 B-cell NF-kB luciferase reporter, 16 h | inhibition, % at 4 µM | 330,000 tested, 0.33% active | AID 435022; in the data active = inhibition above about 35%
Jurkat NFkB inh = inhibitors of the PMA/ionomycin-induced NF-kB reporter in Jurkat cells. PMA/ionomycin-induced NF-kB luciferase reporter, luminescence. inhibition, % at 4 µM. 330,000 tested, 0.53% active; in the data active = inhibition above about 50%
GalR3 antagonist = blocks the human galanin receptor 3. O60755. HEK293 GalR3-CNG cAMP membrane potential fluorescence; galR3 body fused to GalR1 C-terminus. inhibition, % at 3 µM. 360,000 tested, 0.44% active. AID 651719;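 active = inhibition above the screen-wide average plus 3 SD, cut at about 13% in these data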;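 also: forskolin and galanin both at EC90 stimulate the cells; cAMP rise reported by CNG channel membrane potential dye signal; 0% = forskolin plus galanin with DMSO and 100% = forskolin alone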
Target sequence (O60755 1-299 limits assumed): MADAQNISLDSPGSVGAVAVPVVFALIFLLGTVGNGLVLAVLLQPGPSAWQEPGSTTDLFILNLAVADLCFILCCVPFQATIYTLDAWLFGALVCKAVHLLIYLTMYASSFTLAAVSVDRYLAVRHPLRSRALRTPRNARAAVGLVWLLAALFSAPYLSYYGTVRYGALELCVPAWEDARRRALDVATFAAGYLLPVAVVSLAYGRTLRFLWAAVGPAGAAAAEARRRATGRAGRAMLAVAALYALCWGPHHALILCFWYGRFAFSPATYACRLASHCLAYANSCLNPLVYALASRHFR
Gli-Sufu antag = antagonists of Gli-Sufu signaling; AID 588413; Sufu-KO-LIGHT fibroblasts, Gli luciferase reporter luminescence; 340,000 tested, 0.74% active; inhibition, % at 5 µM;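 active = inhibition above about 55%, limit read from the data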;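 also: 0% = DMSO-treated cells and 100% = wells with medium but no cells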
NR2F2 inh = inhibitors of human COUP-TFII (NR2F2); P24468; HEK293T NGFI-A luciferase reporter, luminescence; inhibition, % at 8.6 µM; AID 686940; 370,000 tested, 0.7% active;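 active = inhibition above a per-plate cutoff, mean inhibition of test wells between control levels plus 3 SD, cut at about 38% in these data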;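 also: cells cotransfected with COUP-TFII expression vector driving the NGFI-A reporter; 0% = median of COUP-TF2 test wells and 100% = reporter-only cells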
Target sequence (P24468 whole entry, looked up): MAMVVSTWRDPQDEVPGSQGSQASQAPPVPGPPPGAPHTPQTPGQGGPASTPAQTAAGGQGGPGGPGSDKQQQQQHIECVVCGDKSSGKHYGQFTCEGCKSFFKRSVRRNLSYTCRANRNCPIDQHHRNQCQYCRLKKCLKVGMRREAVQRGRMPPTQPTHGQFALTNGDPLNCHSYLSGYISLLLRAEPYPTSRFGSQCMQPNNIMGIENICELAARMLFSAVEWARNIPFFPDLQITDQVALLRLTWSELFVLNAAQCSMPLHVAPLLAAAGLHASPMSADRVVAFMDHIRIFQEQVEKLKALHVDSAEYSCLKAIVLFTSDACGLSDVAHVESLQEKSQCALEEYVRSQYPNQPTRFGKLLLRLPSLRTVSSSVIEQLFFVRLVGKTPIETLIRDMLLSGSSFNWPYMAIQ
Gli-Sufu confirm = confirmation of Gli-SUFU pathway antagonists | 2,500 tested, 40% active | inhibition, % at 5 µM | Sufu-KO-LIGHT cells, Gli luciferase reporter, luminescence | shares compounds with Gli-Sufu antag;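 active = mean inhibition at 5 µM reaching about 45%, limit read from the data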;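 also: plate controls were DMSO-treated cells for no effect and wells lacking cells for full effect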
Gli cytotox = cytotoxicity counter-screen for Gli-SUFU antagonists; cytotoxicity, % at 5 µM; Sufu-KO-LIGHT cells cytotoxicity, ATP luminescence; shares compounds with Gli-Sufu antag; 2,500 tested, 32% active;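 active = mean cytotoxicity at 5 µM above about 25%, limit read from the data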;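 also: cells exposed to compound overnight for roughly 16 to 18 hours; plate controls were DMSO wells with cells for no effect and medium without cells for full effect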
Wnt3a counter = inhibits Wnt3a reporter, counter-screen for Gli-SUFU antagonists. AID 651995. 2,500 tested, 20% active. shares compounds with Gli-Sufu antag. inhibition, % at 6.25 µM. Wnt-LIGHT cells, Wnt3a-driven luciferase reporter, luminescence;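 active = mean inhibition above about 25%, limit read from the data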
GalR3 conf = confirmation of human galanin receptor 3 antagonists; shares compounds with GalR3 antagonist; HEK293 GalR3 CNG cAMP biosensor, membrane potential fluorescence; galR3 fused to GalR1 carboxy tail; challenged with forskolin and galanin at EC90; inhibition, % at 3 µM; 1,600 tested, 59% active; AID 652245;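 active = inhibition above the primary screen's cutoff, the mean inhibition of all screened compounds plus 3 SD, cut at about 13% in these data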;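 also: 0% = forskolin plus galanin and 100% = forskolin alone with DMSO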
CNG parental = parental cell agonism counter-screen for GalR3 antagonists; HEK293-CNG parental cells, cAMP membrane potential fluorescence; normalised: DMSO wells 0%, forskolin wells 100%; 1,600 tested, 10% active; activation, % at 3 µM; shares compounds with GalR3 antagonist; AID 652268; in the data active = activation above about 1.3%
VP16 Luc counter = VP16 inhibition counter-screen for COUP-TFII | shares compounds with NR2F2 inh | HEK293 Gal4-VP16 luciferase reporter, luminescence | inhibition, % at 8.5 µM | 2,500 tested, 25% active; in the data active = inhibition above about 13%
COUP-TFII conf = COUP-TFII (NR2F2) inhibition, confirmation assay; shares compounds with NR2F2 inh; HEK293 NGFI-A luciferase reporter, luminescence; inhibition, % at 8.5 µM; 2,500 tested, 45% active; AID 687008;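 active = mean inhibition over three repeats above a set limit taken from the earlier primary screen, cut at about 38% in these data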;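 also: 100% = cells given the luciferase reporter alone without the COUP-TF2 vector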
* = called active by the depositor. Only some compounds are listed: those with a hit (about 2% of all), similar ones and a draw of the others.

How did CN1/C(=C\P(=O)(N(C)C)N(C)C)C(C)(C)c2ccccc21 do in these assays?
697 NFkB inh: -8.3; Jurkat NFkB inh: 30.7; GalR3 antagonist: -4.8; Gli-Sufu antag: 76.0*; NR2F2 inh: 45.6*; Gli-Sufu confirm: 70.4*; Gli cytotox: 29.9*; Wnt3a counter: 28.6*; VP16 Luc counter: -5.9; COUP-TFII conf: -0.2

How did Clc1ccc(-n2ncc3c(NCCN4CCOCC4)ncnc32)cc1 do in these assays?
697 NFkB inh: -45.0; Jurkat NFkB inh: -19.0; GalR3 antagonist: 3.1; Gli-Sufu antag: 53.9; NR2F2 inh: 55.6*; Gli-Sufu confirm: 66.3*; Gli cytotox: 17.6; Wnt3a counter: 58.7*; VP16 Luc counter: -29.1; COUP-TFII conf: 48.2*

What do the screens show for `CCOc1ccccc1C(=O)Nc1ccc2nc(C)[nH]c(=O)c2c1`?
NR2F2 inh: -24.2

What do the screens show for `CCc1cc(C(=O)OCC(=O)N2CCC(c3ccccc3)=N2)sc1C`?
697 NFkB inh: 11.3; Jurkat NFkB inh: -9.4; GalR3 antagonist: -3.7; Gli-Sufu antag: -13.2; NR2F2 inh: -13.6

How did CCNc1nc2c(c(=O)n(C)c(=O)n2C)n1Cc1ccc(Cl)cc1 do in these assays?
697 NFkB inh: 1.3; Jurkat NFkB inh: 27.8; GalR3 antagonist: 21.5*; Gli-Sufu antag: 70.7*; NR2F2 inh: 52.9*; Gli-Sufu confirm: 61.5*; Gli cytotox: 31.5*; Wnt3a counter: 40.5*; GalR3 conf: 71.4*; CNG parental: 0.1; VP16 Luc counter: 5.5; COUP-TFII conf: 36.5

How did CCOc1ccc(Cl)cc1CNc1nnnn1C do in these assays?
697 NFkB inh: 2.0; Jurkat NFkB inh: -9.8; GalR3 antagonist: -6.3; Gli-Sufu antag: 51.2; NR2F2 inh: -13.3; Gli-Sufu confirm: 15.8; Gli cytotox: 15.1; Wnt3a counter: -1.4

Results for O=C(Nc1ccncc1)c1ccc(-c2ccccc2)cc1 ?
697 NFkB inh: -0.6; Jurkat NFkB inh: 35.2; Gli-Sufu antag: 57.8*; NR2F2 inh: 62.0*; Gli-Sufu confirm: 55.0*; Gli cytotox: 23.5; Wnt3a counter: -84.3; GalR3 conf: 56.3*; CNG parental: -0.5; VP16 Luc counter: -87.4; COUP-TFII conf: 33.1

How did COc1ccc(Cn2c(-c3ccc(C)cc3)c[n+]3ccccc23)cc1 do in these assays?
697 NFkB inh: 22.9; Jurkat NFkB inh: 37.0; GalR3 antagonist: -2.4; Gli-Sufu antag: 85.3*; NR2F2 inh: 51.8*; Gli-Sufu confirm: 86.1*; Gli cytotox: 28.7*; Wnt3a counter: 36.2*; VP16 Luc counter: 7.7; COUP-TFII conf: 40.0*

What do the screens show for `CCOc1cc(CCNC(=O)c2cc3ccsc3n2C)ccc1OC`?
NR2F2 inh: 0.6

What do the screens show for `NC(=O)c1ccccc1OCC(=O)N1CCC(Cc2ccccc2)CC1`?
697 NFkB inh: -19.7; Jurkat NFkB inh: 32.8; GalR3 antagonist: 20.6*; Gli-Sufu antag: 52.7; NR2F2 inh: 64.2*; Gli-Sufu confirm: 45.8*; Gli cytotox: 17.4; Wnt3a counter: 27.1*; GalR3 conf: 14.6*; CNG parental: 0.0; VP16 Luc counter: 5.6; COUP-TFII conf: 39.3*

Results for CCOc1ccc(CNC(=O)Nc2ccccc2)cc1 ?
697 NFkB inh: -38.7; Jurkat NFkB inh: -30.4; GalR3 antagonist: -12.7; Gli-Sufu antag: -22.2; NR2F2 inh: -29.2

What do the screens show for `Cc1cc2cc(CCNC(=O)c3ccc(C)c([N+](=O)[O-])c3)c(=O)[nH]c2cc1C`?
697 NFkB inh: 10.1; Jurkat NFkB inh: 1.0; GalR3 antagonist: -12.6; Gli-Sufu antag: 2.4; NR2F2 inh: -24.0

Results for Cc1ccc(NC(=S)Nc2ccc(S(=O)(=O)N3CCOCC3)cc2)cc1S(=O)(=O)N1CCOCC1 ?
697 NFkB inh: 0.7; Jurkat NFkB inh: 3.2; GalR3 antagonist: -5.2; Gli-Sufu antag: 54.7; NR2F2 inh: 4.3; Gli-Sufu confirm: 9.3; Gli cytotox: 7.9; Wnt3a counter: -21.4

How did CC(=O)c1c(C)[nH]c(C(=O)OCCCCN2C(=O)c3ccccc3C2=O)c1C do in these assays?
697 NFkB inh: 17.7; Jurkat NFkB inh: 16.4; GalR3 antagonist: 19.6*; Gli-Sufu antag: 68.2*; NR2F2 inh: 52.9*; Gli-Sufu confirm: 66.0*; Gli cytotox: 32.1*; Wnt3a counter: 15.7; GalR3 conf: 59.6*; CNG parental: -0.4; VP16 Luc counter: -0.3; COUP-TFII conf: 60.5*

What do the screens show for `Cc1ccc(S(=O)(=O)N2CCC(=O)N(CCOCc3ccc(C(F)(F)F)cc3)CC2)cc1`?
697 NFkB inh: -24.2; Jurkat NFkB inh: 27.5; GalR3 antagonist: 8.9; Gli-Sufu antag: 52.0; NR2F2 inh: 51.3*; Gli-Sufu confirm: 29.8; Gli cytotox: 13.4; Wnt3a counter: -29.1; VP16 Luc counter: 0.0; COUP-TFII conf: 38.1*

Results for COc1cc(C(NC(=O)C(F)(F)F)C2CCCC=C2c2ccccc2)cc(OC)c1OC (stereo not given) ?
NR2F2 inh: -0.8

How did COc1cc(C(=O)NC2CCN(C)CC2)ccc1Nc1ncc2c(n1)N(C1CCCCC1)CCC(=O)N2C do in these assays?
GalR3 antagonist: 19.4*; Gli-Sufu antag: 82.4*; NR2F2 inh: -111.3; Gli-Sufu confirm: 78.7*; Gli cytotox: 18.9; Wnt3a counter: -70.2; GalR3 conf: 13.2*; CNG parental: 0.4

Results for Cc1nn(Cc2ccccc2)c(C)c1NC(=O)CCCn1nc([N+](=O)[O-])c(Cl)c1C ?
697 NFkB inh: 11.6; Jurkat NFkB inh: 7.4; GalR3 antagonist: -7.7; Gli-Sufu antag: 54.0; NR2F2 inh: 6.1; Gli-Sufu confirm: 16.4; Gli cytotox: 13.3; Wnt3a counter: -31.5

How did CC(=O)c1c(C)[nH]c(C(=O)OCC(=O)Nc2ccc(Cl)cc2[N+](=O)[O-])c1C do in these assays?
697 NFkB inh: -27.2; Jurkat NFkB inh: 31.1; GalR3 antagonist: 70.6*; Gli-Sufu antag: 74.8*; NR2F2 inh: 62.5*; Gli-Sufu confirm: 74.7*; Gli cytotox: 30.7*; Wnt3a counter: 24.0; VP16 Luc counter: 5.0; COUP-TFII conf: 59.6*

What do the screens show for `CCCCCCCCN1C(=O)[C@@H](CC(=O)NCCCOCCCC)C[C@@]2(C(=O)OC)C1=C[C@H](C(C)(C)C)O[C@@H]2C`?
GalR3 antagonist: 1.3; NR2F2 inh: 2.9
